From PubChem BioAssay (EPA / NIEHS) come the findings set out here.

Inconclusive results are not listed. The source made the active and inactive calls. The calls were made as follows: active = hit-call score of the fitted dose curve at least 0.9, where 1 is the maximum; inconclusive = response in the unintended direction; inactive = score below 0.9.

The nature of the assay: Tanguay_ZF_120hpf_NC_legacy: (Legacy) Oregon State University Tanguay Lab 120 Hour Post-fertilization zebrafish Assay for Notochord and Tail Malformation (AID 2283656). Here is the method: Tanguay_ZF_120hpf_legacy is a whole embryo, multiplexed endpoint assay using zebrafish larvae exposed for 120 hours post fertilization on a 96-well plate.Tanguay_ZF_120hpf_NC_legacy is one of one assay component(s) measured or calculated from the Tanguay_ZF_120hpf_legacy assay. It is designed to make measurements of zebrafish development as detected with brightfield microscopy of developing zebrafish embryos.Data from the assay component Tanguay_ZF_120hpf_NC_legacy was analyzed into 1 assay endpoints. This assay endpoint, Tanguay_ZF_120hpf_NC_legacy, was analyzed in the positive analysis fitting direction relative to DMSO as the negative control and baseline of activity. Using a type of morphology reporter, gain-of-signal activity can be used to understand changes in developmentals as they relate to the whole embryo. To generalize the intended target to other relatable targets, this assay endpoint is annotated to the zebrafish development intended target family, where the subfamily is embryonic notochord morphogenesis.
Zebrafish husbandry: Tropical 5D wild-type adult zebrafish were housed in at an approximate density of 1000 per 100 gallon tank at the Sinnhuber Aquatic Research Laboratory, Oregon State University, Corvallis, OR. Each tank was kept at standard laboratory conditions of 28C on a 14-h light/10-h dark photoperiod in fish water consisting of reverse osmosis water supplemented with a commercially available salt (Instant Ocean). Spawning funnels were placed into the tanks the night prior, and embryos were collected and staged. To increase bioavailability, the chorion was enzymatically removed using pronase (63.6mg/ml, >/= 3.5U/mg, Sigma-Aldrich: P5147) at 4 hours post fertilization (hpf) using a custom automated dechorionator.Chemical exposures: Six hpf dechorionated embryos were placed 1 embryo per well in a 96-well plate prefilled with 90 ul of EM using automated embryo placement systems (AEPS). Ten microliters of each row of dilution plate 2 was added to 2 exposure plates. The final DMSO concentration used was 0.64% (vol/vol). Thirty-two embryos were also exposed to 5uM trimethyltin chloride (positive control). Plates were sealed to prevent evaporation and foil covered to reduce light exposure and kept in a 28C incubator. Embryos were statically exposed until 120 hpf. At 24 hpf, embryos were assessed for photomotor response using a custom photomotor response analysis tool (PRAT) and for developmental toxicity endpoints (MO24: mortality at 24 hpf, DP: developmental progression, SM: spontaneous movement, and NC: notochord distortion). At 120 hpf, locomotor activity was measured using Viewpoint Zebralab and assessed for 18 endpoints. Zebrafish acquisition and analysis program (ZAAP), a custom program designed to inventory, acquire, and manage zebrafish data, was used to collect developmental endpoints as either present or absent (i.e., binary responses were recorded). If mortality occurred for an embryo (at either 24 or 120 hpf), the non-mortality endpoints were not measured.
Regarding `COc1cc(C=O)cc2c1[C@H](COC(N)=O)[C@]1(OC(C)=O)ON2C[C@H]2[C@@H]1N2C(C)=O`, the outcome was inactive.
With `CCCCC(CC)COC(=O)c1ccc(C(=O)OCC(CC)CCCC)c(C(=O)OCC(CC)CCCC)c1` (stereo not given), the outcome was inactive.
As to `CCCCCOC(=O)c1ccccc1C(=O)OCCCCC`, the compound was called inactive.
The same measure, in the same setting: under `CCN(CC)N=O` stands “inactive”; under `CC(C)(OOC(C)(C)c1ccccc1)c1ccccc1`, “inactive”; under `ClCCOCCCl`, “inactive”.
`C[N+](C)(C)CC1CO1` (stereo not given): the compound was classed as inactive.
On to `c1ccc(NNc2ccccc2)cc1`, for which the outcome was inactive.
In general, AC50 refers to the concentration giving half of the maximal activity seen. Consider `Oc1ccc2ccc3cccc4ccc1c2c34`, for which the AC50 was 11 µM (active).
`CN(C)C(=O)Nc1ccc(Cl)cc1`: the result was inactive.
With `OCCOCCO`, the outcome was inactive.
`Cc1ccc(N=C=O)cc1N=C=O`: the result was inactive.
Still for that read-out and setting: under `C=CCc1ccc2c(c1)OCO2` stands “inactive”.
Regarding `CCC(C)c1ccc(O)cc1` (stereo not given), the result was inactive.
The same measure, in the same setting: under `COC(=O)Nc1nc2ccccc2[nH]1` stands “inactive”.
As to `Nc1ccc(Cc2ccc(N)cc2)cc1`, the call was inactive.
`CS(=O)(=O)NC(=O)c1cc(Oc2ccc(C(F)(F)F)cc2Cl)ccc1[N+](=O)[O-]`: the call was inactive.
In the case of `COP(=S)(OC)SCN1C(=O)c2ccccc2C1=O`, the outcome was inactive.
Turning to `Cc1cccc(N)c1N`, the outcome was inactive.
With `CN(C)c1ccc(C(=O)c2ccc(N(C)C)cc2)cc1`, the call was inactive.
With `N#CC(Br)Br`, the compound was classed as inactive.
Still for that read-out and setting: in the case of `CCCCCCCCOC(=O)c1ccc(C(=O)OCCCCCCCC)c(C(=O)OCCCCCCCC)c1` it was “inactive”.
Regarding `CCNS(=O)(=O)C(F)(F)C(F)(F)C(F)(F)C(F)(F)C(F)(F)C(F)(F)C(F)(F)C(F)(F)F`, the outcome was inactive.
Still for that read-out and setting: under `c1ccc(C2CO2)cc1` (stereo not given) stands “inactive”; under `CC(C)(C)C(O)(CCc1ccc(Cl)cc1)Cn1cncn1` (stereo not given), “inactive”.
On the same count and under the same terms, in the case of `O=C(O)C1C2CCC(O2)C1C(=O)O` (stereo not given) it was “inactive”.
On the same count and under the same terms, in the case of `CCOC(=O)[C@]1(c2ccccc2)Oc2ccccc2[C@@H]1N` it was “inactive”.
In the case of `c1ccc2c(c1)oc1ccccc12`, the compound was classed as inactive.
With `Cn1cc(-c2ccccc2)c(=O)c(-c2cccc(C(F)(F)F)c2)c1`, the call was inactive.
Regarding `CCOc1cccc(C2(N3CCN(c4ccccc4)CC3)CCC(C)CC2)c1` (stereo not given), the compound was classed as inactive.
Consider `[As]#[In]`, for which the compound was called inactive.
Same read-out and setting: in the case of `CC(C)(C)OOC(C)(C)CCC(C)(C)OOC(C)(C)C` it was “inactive”.
Regarding `OCCCl`, the result was inactive.
Consider `O=C(Oc1ccc(Br)cc1)N1CCN2CCC1CC2`, for which the compound was classed as inactive.
Turning to `c1ccc(N=Nc2ccccc2)cc1`, the call was inactive.
In the case of `C[C@]12C=CC3=C4CCC(=O)C=C4CC[C@H]3[C@@H]1CC[C@@H]2O`, the call was inactive.
As for `Nc1cc(Cl)cc(C(=O)O)c1Cl`, the outcome was inactive.
Same read-out and setting: under `OCCCBr` stands “inactive”; under `CCC12COCN1COC2`, “inactive”; under `CCN(CC)CCO`, “inactive”.
